Source: PubChem
Gli-Sufu block: Gli-Sufu pathway antagonists, primary screen, luciferase luminescence, Sufu-KO-LIGHT cells, uHTS. inhibition, % at 5 µM. actives 0.74% (n = 340,000). AID 588413, 2011. Sufu-KO-LIGHT fibroblasts, Gli luciferase reporter luminescence;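 active = inhibition above about 55%, limit read from the data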;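 note: 0% = DMSO-treated cells and 100% = wells with medium but no cells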
aSyn UTR inh: MLPCN primary screen, SNCA 5' untranslated region; alpha-synuclein 5'UTR reporter, inhibitor activity; inhibition, % (tested at 7.5 µM); actives 0.82% (n = 300,000); AID 1813, 2009; in the data active = inhibition above about 60%;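 note: H4 neuroglioblastoma cells stably carrying SNCA 5'UTR luciferase fusion; 0% = DMSO wells and 100% = positive control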
Mdm2-MdmX inh: inhibitors of human Mdm2-MdmX association, primary screen, cell-based, luminescence, split luciferase, SaOS-2, uHTS | inhibition, % at 8 µM | SaOS-2 split-luciferase Mdm2/MdmX complementation | AID 485346, 2010 | actives 3% (n = 330,000);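 active = inhibition of at least 50% at 8 µM in the primary screen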
Target sequence (O15151 whole entry, looked up): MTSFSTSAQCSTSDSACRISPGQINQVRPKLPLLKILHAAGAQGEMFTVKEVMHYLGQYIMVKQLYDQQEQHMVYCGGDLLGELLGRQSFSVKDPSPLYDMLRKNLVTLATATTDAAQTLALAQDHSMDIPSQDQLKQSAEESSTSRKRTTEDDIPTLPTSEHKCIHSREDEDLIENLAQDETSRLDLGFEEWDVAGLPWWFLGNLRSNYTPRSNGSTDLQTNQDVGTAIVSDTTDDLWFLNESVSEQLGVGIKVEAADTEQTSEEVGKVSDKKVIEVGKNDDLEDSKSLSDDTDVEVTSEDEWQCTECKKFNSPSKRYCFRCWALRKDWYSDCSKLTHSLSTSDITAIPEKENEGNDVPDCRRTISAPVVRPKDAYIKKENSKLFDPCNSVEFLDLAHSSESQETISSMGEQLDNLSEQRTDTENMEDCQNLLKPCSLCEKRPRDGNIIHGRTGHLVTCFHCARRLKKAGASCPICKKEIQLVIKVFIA
Target sequence (Q00987 whole entry, looked up): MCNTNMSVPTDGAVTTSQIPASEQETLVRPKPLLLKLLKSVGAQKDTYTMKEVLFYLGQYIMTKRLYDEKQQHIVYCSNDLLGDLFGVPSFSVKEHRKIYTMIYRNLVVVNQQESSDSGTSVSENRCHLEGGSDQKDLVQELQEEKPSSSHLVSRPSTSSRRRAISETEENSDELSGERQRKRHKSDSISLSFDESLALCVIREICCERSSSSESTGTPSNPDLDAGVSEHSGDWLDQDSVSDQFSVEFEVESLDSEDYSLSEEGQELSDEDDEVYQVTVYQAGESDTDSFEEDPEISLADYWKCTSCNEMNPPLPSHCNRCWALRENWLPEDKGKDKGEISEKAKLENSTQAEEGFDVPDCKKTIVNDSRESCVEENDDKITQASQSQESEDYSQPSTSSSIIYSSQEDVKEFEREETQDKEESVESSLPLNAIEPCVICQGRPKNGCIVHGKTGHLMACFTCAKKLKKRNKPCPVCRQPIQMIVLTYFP
Jurkat NFkB inh: inhibitors of induced NF-kB luciferase reporter, primary screen, TCR NF-kB activation inhibitor project, cell-based, luminescence, uHTS. Jurkat, PMA/ionomycin-induced NF-kB luciferase reporter. inhibition, % at 4 µM. actives 0.53% (n = 330,000). AID 435003, 2010; in the data active = inhibition above about 50%
697 NFkB inh: inhibitors of PMA/ionomycin-induced NF-kB reporter, 697 cells, primary screen, B-cell NF-kB inhibitor project, cell-based, luminescence, uHTS | 697 B-cell NF-kB luciferase reporter, 16 h | inhibition, % at 4 µM | actives 0.33% (n = 330,000) | AID 435022, 2010; in the data active = inhibition above about 35%
CSC inhib: cancer stem cell viability inhibitors, primary screen, luminescence | AID 2717, 2010 | inhibition, % at 7.5 µM | cancer stem cell-like cells viability | actives 1.1% (n = 300,000); in the data active = inhibition above about 75%; tested in HMLE shEcad cells
Gli-Sufu confirm: Gli-SUFU pathway antagonists, confirmation, single concentration, luciferase luminescence, Sufu-KO-LIGHT cells; shares compounds with Gli-Sufu block; actives 40% (n = 2,500); Gli luciferase reporter; inhibition, % at 5 µM;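 active = mean inhibition at 5 µM reaching about 45%, limit read from the data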;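 note: plate controls were DMSO-treated cells for no effect and wells lacking cells for full effect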
SufuKO cytotox: cytotoxicity in Sufu-KO-LIGHT cells, confirmation, cytotoxicity control for Gli-SUFU antagonist project, cell-based, ATP luminescence, single concentration. shares compounds with Gli-Sufu block. actives 32% (n = 2,500). cytotoxicity, % at 5 µM. AID 651994, 2013;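 active = mean cytotoxicity at 5 µM above about 25%, limit read from the data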;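 note: cells exposed to compound overnight for roughly 16 to 18 hours; plate controls were DMSO wells with cells for no effect and medium without cells for full effect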
Wnt3a cs: Wnt3a reporter signal inhibition, confirmation, counter-screen for Gli-SUFU antagonist project, Wnt-LIGHT cells, luminescence, single concentration. actives 20% (n = 2,500). Wnt3a-driven luciferase reporter. shares compounds with Gli-Sufu block. inhibition, % at 6.25 µM;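 active = mean inhibition above about 25%, limit read from the data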
* marks the source's active call; other numbers are inactive results. An excerpt weighted towards active compounds, which were near 4.5% of everything screened.

For O=S(=O)(c1ccc(F)cc1)N1CCCC(CO)C1 (centres undefined) the results were Gli-Sufu block 52, aSyn UTR inh 4, Mdm2-MdmX inh -23, Jurkat NFkB inh -7, 697 NFkB inh -24, CSC inhib 0, Gli-Sufu confirm 12, SufuKO cytotox 2 and Wnt3a cs -9.
For Cc1onc(-c2c(F)cccc2Cl)c1C(=O)Nc1ccc(Cl)c(S(=O)(=O)N(C)C)c1 the results were Gli-Sufu block 58*, Mdm2-MdmX inh 10, Jurkat NFkB inh -6, 697 NFkB inh -4, CSC inhib 15, Gli-Sufu confirm 16, SufuKO cytotox 13 and Wnt3a cs -21.
Screening CN(CCCNC(=O)COc1cc(=O)n(C)c2ccccc12)Cc1ccccc1 returned Gli-Sufu block 13, aSyn UTR inh -11, Mdm2-MdmX inh 19, Jurkat NFkB inh -13, 697 NFkB inh 8 and CSC inhib 19.
Screening CCOC(=O)c1c(NC=O)sc2c1CCC2 returned Gli-Sufu block 70*, aSyn UTR inh -8, Mdm2-MdmX inh -15, Jurkat NFkB inh 7, 697 NFkB inh -18, Gli-Sufu confirm 12, SufuKO cytotox -4 and Wnt3a cs 21.
`COc1ccc(-c2nc(CSCC(=O)NCCCN3CCCC3=O)c(C)o2)cc1OC` gave Gli-Sufu block -16, aSyn UTR inh 5, Mdm2-MdmX inh -7, Jurkat NFkB inh 7, 697 NFkB inh 10 and CSC inhib 0.
`COc1ccc(-c2noc(CCCCC(=O)N3CCN(c4cc(C)ccc4C)CC3)n2)cc1` gave Gli-Sufu block 68*, Mdm2-MdmX inh 49, 697 NFkB inh 31, Gli-Sufu confirm 73*, SufuKO cytotox 28* and Wnt3a cs 30*.
O=C(Cc1cccc(NC(=O)C2CCCN(C(=O)C3CCCC3)C2)c1)Nc1cccc(C(=O)N2CCOCC2)c1 (centres undefined) was read as Gli-Sufu block 3.
O=C(Nc1ccc2nc(-c3cccs3)[nH]c2c1)c1cccs1 was read as Gli-Sufu block -18, aSyn UTR inh -223, Mdm2-MdmX inh -2, Jurkat NFkB inh -34, 697 NFkB inh -78 and CSC inhib 7.
For O=C(CC(c1ccccc1)c1cc(Br)ccc1O)NCCCN1CCOCC1 (centres undefined) the results were Gli-Sufu block 52, aSyn UTR inh 10, Mdm2-MdmX inh 3, Jurkat NFkB inh -3, 697 NFkB inh -11, CSC inhib -19, Gli-Sufu confirm 19, SufuKO cytotox 3 and Wnt3a cs -30.
`Cc1ccc(NC(=O)C2CCN(S(=O)(=O)c3ccc(N4CCCC4=O)cc3)CC2)cc1Cl` gave Gli-Sufu block 81*, aSyn UTR inh -13, Mdm2-MdmX inh 29, Jurkat NFkB inh 24, 697 NFkB inh 6, CSC inhib 0, Gli-Sufu confirm 84*, SufuKO cytotox 41* and Wnt3a cs 8.
Screening COc1ccccc1-c1cc(-c2ccc(C)cc2)nc(SCc2nnc(-c3ccccc3)o2)c1C#N returned Gli-Sufu block 15, aSyn UTR inh 25, Mdm2-MdmX inh 2, Jurkat NFkB inh 4, 697 NFkB inh 6 and CSC inhib -4.
Cc1[nH]c(-c2ccc(F)cc2)cc1C(=O)N1CCN(c2cccc(Cl)c2)CC1 was read as Gli-Sufu block -12, aSyn UTR inh 7, Mdm2-MdmX inh 38, Jurkat NFkB inh 9, 697 NFkB inh -1 and CSC inhib 24.
`O=C(CSc1nnc(-c2ccc(OC(F)F)cc2)o1)NC(=O)NCc1ccco1` gave Gli-Sufu block -10, aSyn UTR inh -56, Mdm2-MdmX inh 14, Jurkat NFkB inh -37, 697 NFkB inh -8 and CSC inhib 1.
Screening COC(=O)Cc1ccc(NC(=O)c2ccccc2Cl)cc1 returned Gli-Sufu block -9, aSyn UTR inh 28, Mdm2-MdmX inh 19, Jurkat NFkB inh -1, 697 NFkB inh 34 and CSC inhib 0.
For Nc1nc(/C=C/c2ccc(F)cc2)nc(-c2ccccc2O)n1 the results were Gli-Sufu block 1, aSyn UTR inh -53, Mdm2-MdmX inh 19, Jurkat NFkB inh -6, 697 NFkB inh 11 and CSC inhib -4.
CC(=O)N1CCN(C(=O)c2cc(S(=O)(=O)N(C)Cc3ccccc3)ccc2Cl)CC1 was read as Gli-Sufu block -6, Mdm2-MdmX inh 12, Jurkat NFkB inh 3 and 697 NFkB inh 5.
O=C1C=C(Nc2ccccc2)C(=O)c2ccccc21 was read as Gli-Sufu block -60, aSyn UTR inh 54, Mdm2-MdmX inh -70, Jurkat NFkB inh -92, 697 NFkB inh -156 and CSC inhib 52.
Screening CN(C1CCCCC1)S(=O)(=O)c1ccc(NC(=S)NC(=O)c2cccs2)cc1 returned Gli-Sufu block 63*, aSyn UTR inh 2, Mdm2-MdmX inh 21, Jurkat NFkB inh 19, 697 NFkB inh 12, CSC inhib 4, Gli-Sufu confirm 19, SufuKO cytotox 8 and Wnt3a cs 1.
C/C(=N\NC(=O)c1ccccc1O)c1c(O)cc(C)oc1=O was read as Gli-Sufu block 58*, aSyn UTR inh -9, Mdm2-MdmX inh -14, Jurkat NFkB inh -6, 697 NFkB inh -26, CSC inhib -1, Gli-Sufu confirm 4, SufuKO cytotox -2 and Wnt3a cs -40.
`CN(CC(=O)O)S(=O)(=O)c1ccc2c(c1)n(C)c(=O)c(=O)n2C` gave Gli-Sufu block 63*, aSyn UTR inh -21, Mdm2-MdmX inh 13, Jurkat NFkB inh 8, 697 NFkB inh 10, Gli-Sufu confirm 10, SufuKO cytotox -3 and Wnt3a cs -3.
`Cc1ccc(C(=O)N2CCN(c3ncc(C(F)(F)F)cc3Cl)CC2)s1` gave Gli-Sufu block 58*, aSyn UTR inh -2, Mdm2-MdmX inh 11, Jurkat NFkB inh 4, 697 NFkB inh -31, CSC inhib 11, Gli-Sufu confirm 18, SufuKO cytotox -1 and Wnt3a cs -41.
